IL-1B inflam inh: inhibitors of inflammasome signaling (IL-1 beta secretion) | THP-1 LPS/ATP IL-1B secretion, AlphaLISA, 16 h; active compounds read low | activity change, % at 57.5 µM | 360,000 compounds, 4.7% hits | AID 743279; in the data active = activity change below about -50%; inconclusive = mostly about -30% to -49%
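Secreted IL-1B measured by AlphaLISA bead assay after 16 h compound exposure of THP-1 cells; compounds (final up to 57.5 uM) added 1 h before LPS (250 ng/mL) and ATP (1.25 mM) stimulation; lower signal means less secretion.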
HT1080NT lethal: kills 2HG-producing HT-1080-NT fibrosarcoma cells | HT-1080-NT fibrosarcoma viability, CellTiter-Glo ATP luminescence, 48 h | Potency, µM (highest dose often 46.1 µM), usual class: cytotoxic | 360,000 compounds, 1.6% hits | AID 686970;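 also: NT is the 2HG producing partner of a matched IDH1 knockdown line; nearly all actives have a fitted effect of over 55% in size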
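750 cells/well, RPMI + 5% FBS; 2 h settle, compound pin-transfer, 48 h at 37 degrees C. CellTiter-Glo 10 min RT, luminescence. Normalized to DMSO and media-only wells.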
TDP1 cell CPT: DT40-hTDP1 cell growth loss with CPT | chicken DT40 Tdp1-/-;hTDP1 cells + 20 nM CPT, ATP luminescence, 48 h | 420,000 compounds, 12% hits | AID 686979 | Potency, µM (highest dose often 46.2 µM), most hits filed as inhibitors; also: nearly all actives have a fitted effect of over 55% in size
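Chicken DT40 Tdp1-/- cells complemented with human TDP1, 400 cells/well, exposed to compounds plus 20 nM camptothecin for at least 48 h at 37 C; viability read as ATP content by CellTiter-Glo luminescence.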
HT1080 IDH1KD tx: toxicity to HT-1080 IDH1 knockdown cells (counter line); HT-1080 IDH1 knockdown viability, ATP luminescence, 48 h; Potency, µM (titrated, usually from 46.1 µM), most hits filed as cytotoxic; 360,000 compounds, 2% hits
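Assay cells: HT-1080 with IDH1 knockdown, 750 per well, RPMI/5% FBS. Exposure: 48 h at 37 °C following 2 h pre-incubation. Read: CellTiter-Glo luminescence; fitted concentration-response, curve class assigned.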
DT40 TDP1 no CPT: qHTS for Inhibitors of human tyrosyl-DNA phosphodiesterase 1 (TDP1): qHTS in cells in absence of CPT. DT40 Tdp1-/- hTDP1 cells, no CPT, ATP luminescence, 48 h. Potency, µM (top dose mostly 46.2 µM), usual class: inhibitors. 420,000 compounds, 15% hits. AID 686978, 2013; also: nearly all actives have a fitted effect of over 55% in size
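A cellular qHTS used chicken DT40 cells lacking endogenous Tdp1 but carrying stably transfected human TDP1. Compounds were applied without camptothecin, and cell growth kinetics were judged by ATP-dependent luminescence after ≥48 hr.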
Numbers stand for hits; ! = not active in a repeat. Most compounds without a hit are left out; they make up all but 19% or so of the library. Unless noted, calls follow the shape of the dose curve; as a rule, active = well fitted curve in the direction sought with a large enough effect; inconclusive = small, poorly fitted or top-dose-only effect, or another doubt; inactive = no such curve, though single readings can be large; an effect the other way counts as inactive or inconclusive.

How did Cc1ccc(O)c(N=NC2=C(O)CC(C)(C)CC2=O)c1 do in these assays?
IL-1B inflam inh: inactive; HT1080NT lethal: inactive; TDP1 cell CPT: 15µM; HT1080 IDH1KD tx: inconclusive; DT40 TDP1 no CPT: 8.2µM

Results for O=C(Nc1ccc(F)c(Cl)c1)C1CCN(c2ncccn2)CC1 ?
TDP1 cell CPT: inactive; DT40 TDP1 no CPT: inactive

What do the screens show for `COc1ccc(NC2=CC(c3ccccc3)N(c3ccc(OC)cc3)C2=O)cc1` (centres undefined)?
IL-1B inflam inh: inactive; HT1080NT lethal: inactive; TDP1 cell CPT: inconclusive; HT1080 IDH1KD tx: inconclusive; DT40 TDP1 no CPT: 8.2µM

What do the screens show for `O=C(NCCCN1CCOCC1)c1cc2c([nH]c3ccccc32)c(-c2cccc(Br)c2)n1`?
IL-1B inflam inh: -73; HT1080NT lethal: inconclusive; TDP1 cell CPT: 8.2µM; HT1080 IDH1KD tx: inconclusive; DT40 TDP1 no CPT: 8.2µM

How did O=C(CSc1ccc2ccccc2n1)Nc1ccc(N2CCOCC2)cc1 do in these assays?
IL-1B inflam inh: inactive; HT1080NT lethal: inactive; TDP1 cell CPT: inactive; HT1080 IDH1KD tx: inactive; DT40 TDP1 no CPT: inactive

Results for O=C1CN(C(=O)/C=C/c2cc(Br)ccc2F)CCN1 ?
IL-1B inflam inh: inactive; HT1080NT lethal: inactive; TDP1 cell CPT: inactive; HT1080 IDH1KD tx: inactive; DT40 TDP1 no CPT: inactive

How did Cc1ccc(S(=O)(=O)NCc2ccccc2)cc1C(=O)N1CCN(c2ccccc2)CC1 do in these assays?
IL-1B inflam inh: inactive; HT1080NT lethal: inactive; TDP1 cell CPT: inconclusive; HT1080 IDH1KD tx: inactive; DT40 TDP1 no CPT: inconclusive

Results for O=C(c1cnccn1)N1CCC2(CC1)CCN(c1ccncc1)CC2 ?
TDP1 cell CPT: inactive; DT40 TDP1 no CPT: inactive

What do the screens show for `Cc1cc(NC(=O)COC(=O)c2oc3c(ccc4ccccc43)c2C)no1`?
IL-1B inflam inh: inactive; HT1080NT lethal: inactive; TDP1 cell CPT: inconclusive; HT1080 IDH1KD tx: inactive; DT40 TDP1 no CPT: 16µM

How did O=C(COc1ccc(Cl)cc1)NNC(=S)NCc1ccccc1 do in these assays?
IL-1B inflam inh: inactive; HT1080NT lethal: inactive; TDP1 cell CPT: inconclusive; HT1080 IDH1KD tx: inactive; DT40 TDP1 no CPT: inconclusive

How did O=C(Nc1ccccc1)c1nsnc1C(=O)Nc1ccccc1 do in these assays?
IL-1B inflam inh: inactive; HT1080NT lethal: inactive; TDP1 cell CPT: inconclusive; HT1080 IDH1KD tx: inactive; DT40 TDP1 no CPT: inconclusive

Results for Cc1ccccc1OCC(=O)Nc1ccc(S(=O)(=O)N(Cc2ccccc2)c2ccccc2)cc1 ?
TDP1 cell CPT: inconclusive; DT40 TDP1 no CPT: 5.8µM

How did C/[N+]([O-])=C\c1cccc(OCCN2CCN(c3ncc(C(F)(F)F)cc3Cl)CC2)c1 do in these assays?
IL-1B inflam inh: -51; HT1080NT lethal: inactive; TDP1 cell CPT: inactive; HT1080 IDH1KD tx: inactive; DT40 TDP1 no CPT: inconclusive

Results for Cc1ccccc1CSc1nnc(-c2cccs2)n1Cc1ccco1 ?
IL-1B inflam inh: inactive; HT1080NT lethal: inactive; TDP1 cell CPT: inconclusive; HT1080 IDH1KD tx: inactive; DT40 TDP1 no CPT: 23µM

Results for COc1cc2c(cc1OC)C(C)N(CCN1C(=O)c3ccccc3C1=O)CC2 (centres undefined) ?
IL-1B inflam inh: inactive; HT1080NT lethal: inactive; TDP1 cell CPT: inactive; HT1080 IDH1KD tx: inactive; DT40 TDP1 no CPT: inactive

Results for NC(=O)C[C@H](N)c1cn([C@@H](CC(N)=O)C(=O)N2CCNCC2)nn1 ?
IL-1B inflam inh: inactive; HT1080NT lethal: inactive; TDP1 cell CPT: inactive; HT1080 IDH1KD tx: inactive; DT40 TDP1 no CPT: inactive

How did CCOC(=O)c1sc(NC(=O)c2ccco2)nc1C do in these assays?
IL-1B inflam inh: inactive; HT1080NT lethal: inactive; TDP1 cell CPT: inactive; HT1080 IDH1KD tx: inactive; DT40 TDP1 no CPT: inactive

How did Cc1cc(C)c2cc(C#N)c(N3CCCN(S(=O)(=O)c4ccccc4)CC3)nc2c1 do in these assays?
IL-1B inflam inh: inactive; HT1080NT lethal: inactive; TDP1 cell CPT: inactive; HT1080 IDH1KD tx: inactive; DT40 TDP1 no CPT: inconclusive

How did O=C(O)c1ccc(OCCN2CCCC2=O)cc1 do in these assays?
IL-1B inflam inh: inactive; HT1080NT lethal: inactive; TDP1 cell CPT: inactive; HT1080 IDH1KD tx: inactive; DT40 TDP1 no CPT: inactive

Results for COc1cccc(CN2CCN(c3nc4nonc4nc3NC3CC3)CC2)c1 ?
IL-1B inflam inh: inactive; HT1080NT lethal: inactive; TDP1 cell CPT: inactive; HT1080 IDH1KD tx: inactive; DT40 TDP1 no CPT: inconclusive

Results for Cc1nc(Nc2ccccc2)sc1C(=O)Nc1ccccc1 ?
IL-1B inflam inh: -65; HT1080NT lethal: inactive; TDP1 cell CPT: 21µM; HT1080 IDH1KD tx: inactive; DT40 TDP1 no CPT: inconclusive

Results for Cc1oc(-c2ccc(C(=O)NCc3ccccc3)cc2)nc1CN1CCc2ccccc21 ?
TDP1 cell CPT: inconclusive; DT40 TDP1 no CPT: 20.6µM

What do the screens show for `N#Cc1ccccc1CSC1=NCCS1`?
IL-1B inflam inh: -89; HT1080NT lethal: inactive; TDP1 cell CPT: inactive; HT1080 IDH1KD tx: inactive; DT40 TDP1 no CPT: inactive

Results for CCOc1ccccc1NC(=O)CSc1cn[nH]n1 ?
IL-1B inflam inh: -91; HT1080NT lethal: inactive; TDP1 cell CPT: inactive; HT1080 IDH1KD tx: inactive; DT40 TDP1 no CPT: inactive

What do the screens show for `Cc1cccc(NC(=O)Nc2cccs2)c1C`?
TDP1 cell CPT: 25.9µM; DT40 TDP1 no CPT: inconclusive

What do the screens show for `COc1ccc(NC(=O)CN(c2ccccc2OC)S(=O)(=O)c2cccs2)cc1Cl`?
IL-1B inflam inh: inactive; HT1080NT lethal: inactive; TDP1 cell CPT: inconclusive; HT1080 IDH1KD tx: inconclusive; DT40 TDP1 no CPT: 15µM

What do the screens show for `COc1ccc(CN2C(=O)c3cccc4cccc(c34)C2=O)cc1`?
IL-1B inflam inh: inactive; HT1080NT lethal: inconclusive; TDP1 cell CPT: inactive; HT1080 IDH1KD tx: inactive; DT40 TDP1 no CPT: inactive

How did CC1CC(C)CN(C(=O)c2cc3cc(Br)cc(Br)c3o2)C1 (centres undefined) do in these assays?
IL-1B inflam inh: -70; HT1080NT lethal: inactive; TDP1 cell CPT: inactive; HT1080 IDH1KD tx: inactive; DT40 TDP1 no CPT: inconclusive

How did C[C@H](NC(=O)c1[nH]cnc1C(=O)Nc1ccc(CNC(=O)OC(C)(C)C)cc1)C(=O)OCc1ccccc1 do in these assays?
IL-1B inflam inh: inactive; HT1080NT lethal: inconclusive; TDP1 cell CPT: inconclusive; HT1080 IDH1KD tx: inconclusive; DT40 TDP1 no CPT: 18µM

Bioassay records: PubChem, National Center for Advancing Translational Sciences (NCATS)
